Test results reported in PubChem BioAssay (NCATS).
Inconclusive results are not listed. The source made the active and inactive calls. The call rests on the fitted dose curve; in most records, active means well fitted curve in the direction sought with a large enough effect; inconclusive means small, poorly fitted or top-dose-only effect, or another doubt; inactive means no such curve, though single readings can be large; an effect the other way counts as inactive or inconclusive.

Tests used:
[1] = Cell Viability - LYMP2-004 (AID 966); further: nearly all actives have a fitted effect of over 65% in size
How it was run: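 Viable-cell number estimated from ATP luminescence (CellTiter-Glo) in 2500 human lymphoblastoid cells/well after 24 hr at 37 C with compound. AC50 fitted to the standard Hill equation.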

[2] = Cell Viability - LYMP2-009 (AID 968); further: series mostly up to about 92 µM; nearly all actives have a fitted effect of over 55% in size
[3] = Cell Viability - LYMP2-011 (AID 969);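 further: cells exposed to compound for 24 hours; nearly all actives have a fitted effect of over 60% in size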
How it was run: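 Cells seeded at 2500 per well rest 5 hr before compound addition, then incubate 24 hr at 37 C. CellTiter-Glo reagent is added for 30 min at room temperature before luminescence detection.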

[4] = Cell Viability - LYMP2-013 (AID 970); further: series mostly up to about 92 µM; nearly all actives have a fitted effect of over 55% in size
How it was run: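 In complete culture medium, human lymphoblastoid cells were dosed for 24 hr at 37 C, with tetraoctylammonium bromide (6.4pM to 92 uM) as positive control. Viability reflects luciferase-based ATP signal; AC50 derived from concentration-response curves.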

[5] = Cell Viability - LYMP2-015 (AID 971); further: nearly all actives have a fitted effect of over 55% in size
How it was run: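 AC50 values reflect Hill-model fits of ATP-based luminescence (CellTiter-Glo) from a human lymphoblastoid line, 2500 cells/well, treated 24 hr at 37 C.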

[6] = Cell Viability - LYMP2-017 (AID 972);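 further: series mostly up to about 92 µM; cells exposed to compound for 24 hours at 37 °C; nearly all actives have a fitted effect of over 55% in size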
How it was run: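 In this qHTS format, lymphoblastoid cells in complete medium receive test compound for a day at 37 C before ATP content is quantified by luciferase luminescence. Reported AC50 figures come from standard Hill-equation curve fitting.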

[7] = Cell Viability - LYMP2-019 (AID 973); further: nearly all actives have a fitted effect of over 55% in size
How it was run: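 AC50 values come from Hill-equation modelling of qHTS concentration-response curves, where viability is measured as luciferase-based ATP luminescence in the lymphoblastoid line after 24 hr compound exposure in complete culture medium.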

[8] = Cell Viability - LYMP2-021 (AID 974)
How it was run: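 In qHTS format, compounds are tested against 2500 lymphoblastoid cells per well for 24 h; viable cell number is inferred from ATP-driven luciferase light, and Hill-equation fitting yields AC50 values.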

[9] = Cell Viability - LYMP2-023 (AID 975)
How it was run: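 In this qHTS, ATP-based luciferase luminescence (CellTiter-Glo) is quantified in human lymphoblastoid cells after 24 hr compound treatment at 37 C; tetraoctylammonium bromide serves as positive control. Concentration-response curves are Hill-fitted to give AC50.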

[10] = Cell Viability - LYMP2-025 (AID 976); further: series mostly up to about 92 µM
How it was run: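 Luminescent ATP readout after 24 hr treatment of a human lymphoblastoid line (LYMP2-025, 2500 cells/well, 37 C). Reagent developed 30 min at room temperature; AC50 fitted with the Hill equation.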

[11] = Cell Viability - LYMP2-002 (AID 977);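 further: series mostly up to about 92 µM; compound exposure lasted 24 h at 37 °C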
How it was run: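 In this qHTS viability screen, 2500 human lymphoblastoid cells per well receive compound for 24 hr at 37 C, and luciferase-based ATP luminescence gives the viability signal. Tetraoctylammonium bromide serves as positive control.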

[12] = Cell Viability - LYMP2-006 (AID 978);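 further: series mostly up to about 92 µM; cells exposed to compound for 24 hours; nearly all actives have a fitted effect of over 60% in size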
How it was run: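 Human lymphoblastoid cells (LYMP2-006), 2500/well in complete medium, were treated with compound for 24 hr at 37 C. Cellular ATP was read by CellTiter-Glo luminescence after 30 min, and AC50 values came from Hill-equation fits of concentration-response data.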

[13] = Cell Viability - LYMP2-007 (AID 979);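 further: cells exposed to compound for 24 h before reading; nearly all actives have a fitted effect of over 60% in size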
How it was run: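 Measured via luciferase-based ATP quantitation: lymphoblastoid cells, 24 hr compound exposure at 37 C, AC50 from Hill fits.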

[14] = Cell Viability - LYMP2-008 (AID 980); further: nearly all actives have a fitted effect of over 60% in size
How it was run: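 Measured: ATP-dependent luminescence, proportional to viable cell number, in human lymphoblastoid cells treated 24 hr with compound in complete culture medium. Values are AC50s from Hill-equation modelling of qHTS titrations.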

[15] = Cell Viability - LYMP2-012 (AID 982)
[16] = Cell Viability - LYMP2-014 (AID 983); further: series mostly up to about 92 µM; nearly all actives have a fitted effect of over 50% in size
How it was run: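 Quantitative HTS in lymphoblastoid cells: 24 hr compound exposure, then CellTiter-Glo ATP luminescence. Positive control was tetraoctylammonium bromide, 6.4pM to 92 uM.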

[17] = Cell Viability - LYMP2-016 (AID 984)
How it was run: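 Human lymphoblastoid LYMP2-016 cells, 2500 per well, treated with compounds for 24 h at 37 C. Viability read as intracellular ATP by CellTiter-Glo luminescence after 30 min at room temperature; AC50 from Hill fits of concentration-response.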

[18] = Cell Viability - LYMP2-018 (AID 985); further: nearly all actives have a fitted effect of over 50% in size
How it was run: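 In this qHTS viability assay, cells are treated for 24 hr and cellular ATP is quantified by luciferase-based luminescence, with tetraoctylammonium bromide as positive control.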

[19] = Cell Viability - LYMP2-005 (AID 967); further: series mostly up to about 92 µM
How it was run: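 Human lymphoblastoid LYMP2-005 cells, 2,500 per well in complete medium, rested 5 h at 37C then compound-treated 24 h at 37C. Intracellular ATP read by CellTiter-Glo luminescence after 30 min at room temperature; AC50 from Hill-equation fits of concentration-response data.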

[20] = Cell Viability - LYMP2-010 (AID 981)
How it was run: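 This 24 hr viability screen uses LYMP2-010 lymphoblastoid cells, quantifies ATP via luciferase luminescence, and derives AC50 from Hill fits of qHTS concentration-response data.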

Measured: Potency

Cc1ccc2oc(=O)ccc2c1
inactive: [1] | [2] | [3] | [4] | [5] | [6] | [7] | [8] | [9] | [10] | [11] | [12] | [13] | [14] | [15] | [16] | [17] | [18]

Cc1ccc(C)c(N)c1
inactive: [1] | [19] | [2] | [3] | [4] | [5] | [7] | [8] | [9] | [10] | [11] | [12] | [13] | [16] | [17] | [18]

Cc1cc(C)cc(N)c1
inactive: [1] | [19] | [2] | [3] | [4] | [5] | [7] | [8] | [9] | [10] | [12] | [13] | [14] | [20] | [15] | [16] | [17] | [18]

CCNc1cc(O)ccc1C
inactive: [1] | [2] | [3] | [4] | [5] | [6] | [7] | [8] | [9] | [10] | [11] | [12] | [13] | [14] | [20] | [15] | [16] | [17] | [18]

C=CCOC(=O)COCCC(C)C
inactive: [1] | [19] | [2] | [3] | [4] | [5] | [7] | [8] | [9] | [10] | [11] | [12] | [13] | [20] | [15] | [16] | [17] | [18]

CCCCCCCCC
inactive: [1] | [2] | [3] | [4] | [5] | [6] | [7] | [8] | [9] | [10] | [11] | [12] | [13] | [14] | [20] | [15] | [16] | [17] | [18]

CCCCCCC=O
inactive: [1] | [2] | [3] | [4] | [5] | [6] | [7] | [8] | [9] | [10] | [11] | [12] | [14] | [20] | [16] | [17] | [18]

Oc1cccc(Nc2ccccc2)c1
inactive: [1] | [19] | [2] | [3] | [4] | [5] | [7] | [8] | [9] | [11] | [12] | [13] | [14] | [15] | [16] | [17] | [18]

Cc1ccc(Br)cc1
inactive: [1] | [19] | [2] | [3] | [4] | [5] | [7] | [8] | [9] | [10] | [11] | [12] | [14] | [20] | [15] | [16] | [17] | [18]

Nc1nc2ccccc2[nH]1
inactive: [1] | [2] | [3] | [4] | [5] | [6] | [7] | [8] | [9] | [10] | [11] | [12] | [13] | [14] | [20] | [15] | [16] | [17] | [18]

O=[N+]([O-])c1ccc(CCO)cc1
inactive: [1] | [19] | [2] | [3] | [7] | [9] | [10] | [13]

Cc1cccc(C(=O)O)c1
inactive: [1] | [2] | [3] | [4] | [5] | [6] | [7] | [8] | [9] | [10] | [11] | [12] | [13] | [14] | [15] | [16] | [17] | [18]

Cc1cccc2cccnc12
inactive: [1] | [2] | [3] | [4] | [5] | [6] | [7] | [8] | [9] | [10] | [11] | [12] | [14] | [20] | [15] | [16] | [17] | [18]

Cc1cscn1
inactive: [1] | [19] | [2] | [3] | [4] | [6] | [7] | [8] | [9] | [10] | [11] | [12] | [13] | [14] | [20] | [16] | [17] | [18]

CCCCN(CCO)CCCC
inactive: [1] | [2] | [3] | [4] | [5] | [6] | [7] | [8] | [9] | [10] | [11] | [12] | [13] | [14] | [20] | [15] | [16] | [17] | [18]

Cc1ccc(C)c([N+](=O)[O-])c1
inactive: [1] | [2] | [3] | [4] | [5] | [6] | [7] | [8] | [9] | [10] | [11] | [12] | [13] | [14] | [20] | [15] | [16] | [17] | [18]
